In PubChem BioAssay AID686978 (National Center for Advancing Translational Sciences (NCATS), 2013):
Out of some 420,000 compounds screened, about 64,000 (15%) were called active. Not shown: some 27% with an inconclusive outcome. Calls follow the shape of the dose curve; as a rule, active = well fitted inhibition curve with a large enough effect; inconclusive = small, poorly fitted or top-dose-only effect; inactive = flat fitted curve, though single readings scatter. Not all results are given here.

Assay: qHTS for Inhibitors of human tyrosyl-DNA phosphodiesterase 1 (TDP1): qHTS in cells in absence of CPT; also: nearly all actives have a fitted effect of over 55% in size
Settings: DT40 Tdp1-/- hTDP1 cells, no CPT, ATP luminescence, 48 h; activity change, negative = growth inhibition: at 46.2 µM (top of the series)
Procedure, shortened: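 DT40 Tdp1-/-;hTDP1 cells, no CPT (DMSO vehicle only), 400 cells/well; compounds pin-transferred; ≥48 hr, 37 °C; CellTiter-Glo 30 min RT dark, luminescence read.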
% is scaled to controls: 0 for no effect and ±100 for the full control effect; potency is read from the fitted curve at half-maximal effect.

| Compound | activity change, negative = growth inhibition | Potency |
| --- | --- | --- |
| O=c1oc(/C=C/c2ccccc2)nc2ccccc12 | -24.3% (inactive) | – |
| CSCCC(C(=O)NC1=NCCS1)N1C(=O)c2ccccc2C1=O (configuration not stated) | -1.2% (inactive) | – |
| O=C(CNC(=O)c1ccco1)NNC(=O)c1ccc(Br)cc1 | 17.5% (inactive) | – |
| Cc1ccc(-c2cc(C(=O)Nc3nn[nH]n3)c3ccccc3n2)c(C)c1 | 1.44% (inactive) | – |
| COC(=O)Cn1c(=NC(=O)c2cc(OC)c(OC)c(OC)c2)sc2cc(OC)ccc21 | -24.5% (inactive) | – |
| Cc1nn(CC(=O)Nc2nc3ccccc3s2)c(C)c1[N+](=O)[O-] | -13.3% (inactive) | – |
| Cn1cccc1C(=O)Nc1nccs1 | 18.4% (inactive) | – |
| O=C(OCc1cn([C@@H]2C[C@H](c3ccc(Cl)cc3)N(Cc3cccs3)C[C@H]2O)nn1)c1ccccc1 | -8.11% (inactive) | – |
| COc1ccc(CN2CCCC(C(=O)N3CCCCC3)C2)cc1 (configuration not stated) | -15.9% (inactive) | – |
| CSc1nnc(-c2ccc(C(F)(F)F)cn2)o1 | -0.821% (inactive) | – |
| COc1ccc(-c2c3c(=O)n(C)c(=O)n(C)c3c3c(C)nc4ccccc4n23)cc1 | – | 20.6 µM (active) |
| CCCc1cc(=O)[nH]c(SCC(=O)Nc2ccc(S(=O)(=O)N3CCCC3)cc2)n1 | -2.47% (inactive) | – |
| Cc1cc(NC(=O)CCC(=O)N(c2ccccc2)C(C(=O)NC2CCCC2)c2ccncc2)no1 (configuration not stated) | -2.03% (inactive) | – |
| COc1ccc(N2CCN(C(=O)CCc3nc(-c4ccc(C)cc4)no3)CC2)cc1 | -22.3% (inactive) | – |
| COc1ccc(Cc2nc3ccc(C(=O)N4CCC(N(C)C)C4)cc3o2)cc1 (configuration not stated) | 9.41% (inactive) | – |
| Cc1nn2c(=O)cc(COC(=O)c3ccc(NC(=O)C(C)(C)C)cc3)nc2s1 | – | 18.4 µM (active) |
| COc1cc(/C=C(\C#N)c2nc3ccccc3[nH]2)ccc1O | – | 23.1 µM (active) |
| O=C(Nc1ccc(OC(F)(F)F)cc1)c1ccc2c(c1)no[n+]2[O-] | – | 3.66 µM (active) |
| Cn1c(SCC(=O)N2CCOCC2)nnc1-c1ccc2ncccc2c1 | -28.6% (inactive) | – |
| COc1ccc(NC(=O)N2CCCn3nc(C)cc32)cc1OC | -3.6% (inactive) | – |
| COC(=O)[C@H](CC(C)C)NC(=O)N1CCCCC1C (some centres not stated) | 3.98% (inactive) | – |
| CNC(=O)c1csc(-c2ccccc2)n1 | 10.5% (inactive) | – |

| Compound | activity change, negative = growth inhibition | Potency |
| --- | --- | --- |
| CC(=O)N1CCCc2ccc(NS(=O)(=O)c3ccc(F)cc3F)cc21 | -14.1% (inactive) | – |
| c1ccc(-c2ccnc3nc(-n4cccc4)nn23)cc1 | -27.3% (inactive) | – |
| COC(=O)c1c(NC(=O)c2ccc(Cl)c(Cl)c2)sc2c1CCCC2 | -2.84% (inactive) | – |
| COc1ccc(NC(=O)CSc2nc(C)cs2)cc1 | -29.3% (inactive) | – |
| CN(C1CCS(=O)(=O)C1)S(=O)(=O)c1ccc2ccccc2c1 (configuration not stated) | -18.1% (inactive) | – |
| CCCCC/C=C/C1=CC(=O)C[C@H](c2ccc(Cl)cc2)C1 | -26.2% (inactive) | – |
| CC(C)C[C@H]1CNC(=O)C(=O)N1C[C@@H]1CCCN1C[C@H](Cc1ccccc1)N1C[C@H](CC(C)C)N(CC2CCCCCC2)C(=O)C1=O | -20.9% (inactive) | – |
| CCCNC(=O)c1onc(CSc2ccc(F)cc2)c1C(=O)NC(C)C | -18.8% (inactive) | – |
| Nc1ccc(Oc2ccc(Cl)cc2)cc1 | -10.6% (inactive) | – |
| COc1cccc(NC(=S)NCCCN2CCOCC2)c1 | -0.715% (inactive) | – |
| O=C(Cn1c(=O)n(Cc2ccco2)c(=O)c2ccccc21)NCC1CCCO1 (configuration not stated) | -7.48% (inactive) | – |
| COc1ccc(OC)c2c(N)c(C#N)c(C(F)(F)C(F)(F)F)nc12 | 3.02% (inactive) | – |
| N#CCSc1nc(-c2ccccc2)nc2ccc(F)cc12 | -14% (inactive) | – |
| COc1cccc(CN2CCC3(CC2)c2ccccc2[C@@H](NC(=O)c2ccccc2OC)[C@@H]3O)c1 | – | 16.4 µM (active) |
| O=C(/C=C/c1ccc(Cl)cc1Cl)c1cccnc1 | – | 14.6 µM (active) |
| CCOc1ccc(CN(C)C(=O)c2ccc(=O)[nH]c2)cc1 | -19.3% (inactive) | – |
| CN1c2ccc([N+](=O)[O-])cc2C(C)(C)C12C=Cc1cc(C(=O)O)ccc1O2 (configuration not stated) | 13.4% (inactive) | – |
| CSc1cc(C)n(-c2ccccc2C)c(=S)c1C(C)=O | -2.36% (inactive) | – |
| COCCn1c(=O)c(CCc2ccccc2)nc2cncnc21 | 22.6% (inactive) | – |
| Cc1csc2nc(O)c(C(=O)NCCN3CCOCC3)c(=O)n12 | -6.85% (inactive) | – |
| COc1ccccc1N1CCN(C(=O)c2cc(=O)c3cc(C)ccc3o2)CC1 | – | 23.1 µM (active) |
| O=C1c2ccccc2C(O)N1Cc1ccccc1 (configuration not stated) | 11.4% (inactive) | – |

| Compound | activity change, negative = growth inhibition | Potency |
| --- | --- | --- |
| Cn1c(=O)sc2cc(NS(=O)(=O)c3ccc(C(C)(C)C)cc3)ccc21 | -11.5% (inactive) | – |
| CCc1c(C)[nH]c(=S)c(C#N)c1C | -9.03% (inactive) | – |
| Cn1cnc(C(F)(F)F)c1-c1ccc([N+](=O)[O-])cc1 | -21.8% (inactive) | – |
| Cc1c(C(=O)N(Cc2ccccc2)Cc2cccnc2)cnn1-c1ccc(F)cc1 | -12.2% (inactive) | – |
| Cc1cc(C)n(-c2nnc(C)n2NC(=O)c2cccc(Cl)c2)n1 | -4.6% (inactive) | – |
| CCOc1ccc(N(Cc2ccccc2)C(=O)c2nc(SCC)ncc2Cl)cc1 | – | 6.51 µM (active) |
| CCCOc1ccc(C2NC(=O)NC(c3ccccc3)=C2C(C)=O)cc1OCC (configuration not stated) | – | 23.1 µM (active) |
| COCCN1C(=O)C(=O)/C(=C(/O)c2ccc(S(=O)(=O)N3CCOCC3)cc2)C1c1ccc(O)c(OC)c1 (configuration not stated) | 17.3% (inactive) | – |
| O=C(NCc1ccccn1)c1c(O)c2c([nH]c1=O)CCCC2 | -7.3% (inactive) | – |
| COc1ccc(CNC(=O)COc2ccccc2C(=O)c2cnn(-c3ccccc3)c2)cc1OC | – | 14.6 µM (active) |
| Cc1cc(C(=O)N2CCN(c3ccccn3)CC2)c(C)o1 | – | 12.6 µM (active) |
| O=C(O)CCCCc1nc2ccccc2s1 | 9.54% (inactive) | – |
| CCOCCCNC(=O)C(NC(=O)CNC(=O)c1ccccc1)c1ccc(OC)cc1 (configuration not stated) | 4.34% (inactive) | – |
| CCOc1ccc(N/C(N)=N/c2nc(C)c(C)c(=O)[nH]2)cc1 | -1.43% (inactive) | – |
| COc1ccc(/C=C/C(=O)OCC(=O)NCc2cccs2)cc1OC | -1.48% (inactive) | – |
| CCOC(=O)c1c(C)[nH]c(C)c1S(=O)(=O)N1CCCC(C(=O)NCc2ccccc2Cl)C1 (configuration not stated) | -27.1% (inactive) | – |
| CN(C(=O)c1cccc(NC(=O)Cc2ccc(NC(=O)C3CCCN(C(=O)C4CC4)C3)cc2)c1)C1CC1 (configuration not stated) | 0.0642% (inactive) | – |
| CCCC(NS(=O)(=O)c1ccc(OC)cc1)C(=O)O (configuration not stated) | -6.51% (inactive) | – |
| C=CCOc1ccccc1/C=N/NC(=O)Cc1ccccc1 | -6.16% (inactive) | – |
| CC(C)[C@H](NC(=O)N1c2ccccc2NC(=O)[C@@H]1C(C)C)C(=O)N[C@H](C(=O)O)c1ccccc1 | 5.29% (inactive) | – |
| CSc1ccc(Cl)c(C(=O)OCC(=O)N2CCNC2=O)c1 | -20.3% (inactive) | – |
| CC(C)(C)NC(=O)NC(=O)COC(=O)Cn1c(C(F)(F)F)nc2ccccc21 | -6.14% (inactive) | – |

| Compound | activity change, negative = growth inhibition | Potency |
| --- | --- | --- |
| O=C(Nc1ccc2nc(SCC(=O)N3CCCc4ccccc43)sc2c1)c1ccc(Cl)cc1 | – | 5.8 µM (active) |
| CCC(C)N(C(=O)CSc1ncnc2c1cnn2-c1ccccc1)C1CCS(=O)(=O)C1 (configuration not stated) | -14.9% (inactive) | – |
| Cc1cccc(NS(=O)(=O)c2cc(Cl)ccc2Cl)n1 | -14.9% (inactive) | – |
| Cc1ccc(CN2C(=O)N/C(=C/c3cc(C)n(-c4ccccn4)c3C)C2=O)cc1 | – | 23.1 µM (active) |
| O=C(NCc1cn2ccsc2n1)Nc1cccc(Cl)c1 | -13.9% (inactive) | – |
| Cc1nc2ccccc2c(C(=O)O)c1-c1ccccn1 | 14.2% (inactive) | – |
| NC(CSC12CC3CC(CC(C3)C1)C2)C(=O)O (configuration not stated) | -1.44% (inactive) | – |
| COc1cc(OC)cc(C(=O)N[C@H](C(=O)OCC(=O)NC(C)c2ccccc2)C(C)C)c1 (some centres not stated) | -21.4% (inactive) | – |
| CCn1c(CN2C(=O)CSc3ccccc32)n[nH]c1=S | -8.13% (inactive) | – |
| CCc1cccc(C)c1N(C(=O)Cn1c(CO)nc2ccccc21)C(C)COC (configuration not stated) | -20.8% (inactive) | – |
| COc1ccc(OC)c(S(=O)(=O)N2CCCC(C(=O)N3CCC(C(N)=O)CC3)C2)c1 (configuration not stated) | 0.564% (inactive) | – |
| O=C(Cn1cc2c(n1)CCCCC2)NCCN1CCOCC1 | 4.76% (inactive) | – |
| C[C@@H]1C(c2ccc(F)cc2)=NN(c2ccc(Br)cc2)[C@H]1C(=O)N1CCOC1=O | – | 20.6 µM (active) |
| Cc1c(N=Nc2ccc(N(C)C)cc2)c(=O)n(-c2ccccc2)n1C | 16.3% (inactive) | – |
| COc1ccc(NC(=O)CCN2CCCC2)c(OC)c1 | 0.0354% (inactive) | – |
| CC1Cc2ccccc2N1CC(=O)Nc1ccc2c(c1)OC(F)(F)O2 (configuration not stated) | -23.1% (inactive) | – |
| Nc1ccccc1SCc1cc([N+](=O)[O-])cc2c1OCOC2 | -24.8% (inactive) | – |
| O=C(COC(=O)c1ccc(S(=O)(=O)N2CCCCCC2)cc1)Nc1ccccc1C(F)(F)F | 1.22% (inactive) | – |
| COc1ccc(OC)c2[nH]c(=O)c(CCNC(=O)C(C)(C)C)cc12 | -3.77% (inactive) | – |
| CC(Cc1cccs1)NC(=O)c1cccc(Cl)c1 (configuration not stated) | -29.3% (inactive) | – |
| CC1(c2ccccc2Cl)NC(=O)N(CC(=O)NC(=O)NCc2ccco2)C1=O (configuration not stated) | -5.22% (inactive) | – |
| COc1ccc(S(=O)(=O)N2CCC(C(=O)NCCC(=O)NCCc3cccc(F)c3)CC2)cc1 | -27% (inactive) | – |

| Compound | activity change, negative = growth inhibition | Potency |
| --- | --- | --- |
| Cc1ccc(S(=O)(=O)CC(=O)Nc2nnc(C)s2)cc1 | 3.14% (inactive) | – |
| Cc1c(CNCCc2ccccc2)c(C(=O)O)c(C)n1-c1ccccc1 | -6.22% (inactive) | – |
| CSc1ncnc2c1ncn2CCCNCc1cccs1 | -4.56% (inactive) | – |
| O=C(CCC(=O)N1CCCC1)Nc1ccc([N+](=O)[O-])cc1 | 2.85% (inactive) | – |
| COc1ccc(C(CNC(=O)c2ccc(S(=O)(=O)Nc3ccccc3F)cc2)N(C)C)cc1 (configuration not stated) | 0.312% (inactive) | – |
| O=C(CCCN1C(=O)/C(=C/c2ccccc2)SC1=S)Nc1ccc(O)cc1 | -18.5% (inactive) | – |
| CCCCc1nc(NCc2ccccc2)c(C#N)c2c1CCCC2 | -19.1% (inactive) | – |
| COc1ccc(C2c3ccc(O)cc3Oc3ncn(CCCO)c(=N)c32)cc1OC (configuration not stated) | 7.05% (inactive) | – |
| CCCCCC(=O)N1C[C@H](O)[C@@H](n2cc(COC(=O)c3ccccc3)nn2)C[C@@H]1c1ccc(C)cc1 | – | 0.82 µM (active) |
| NC(=O)c1cc(S(=O)(=O)NCCCc2ccco2)cs1 | – | 8.2 µM (active) |
| Cc1ccc(N2C(=O)C3C4C=CC(CC4)C3C2=O)cc1Cl (configuration not stated) | -6.19% (inactive) | – |
| NS(=O)(=O)c1ccc(N=Cc2ccc(Br)s2)cc1 | -1.33% (inactive) | – |
| Cc1ccc(/C=N/NC(=O)c2sccc2OCc2ccc(F)cc2)cc1 | – | 18.4 µM (active) |
| O=C(Cc1cccs1)Nc1nnc(SCc2ccc(F)cc2)s1 | -8.66% (inactive) | – |
| CCCCSc1nnc2c(n1)OC=Nc1ccccc1-2 | -11.3% (inactive) | – |
| C=CCc1cccc2cc(C(=O)NC3CCCC3)c(=O)oc12 | -8.04% (inactive) | – |
| CCOc1cc2[nH]c(=S)n(Cc3ccc(C(=O)N4CCN(C)CC4)cc3)c(=O)c2cc1OCC | – | 16.4 µM (active) |
| Cc1cc(NC(=O)[C@H](C)NC(=O)c2ccco2)ccc1Br | -28% (inactive) | – |
| COC(=O)C1=NNC2(c3ccc(C)cc3)C(=O)N(c3cccc(C)c3C)C(=O)C12 (configuration not stated) | 0.864% (inactive) | – |
